Holding throughout (set-up): scale not given: direction of the effect not stated beside the values
Test [1] deals with Protein translocase subunit SecA (Escherichia coli (strain K12)) (UniProt P10408). Nature of the test: Assay to Identify E. coli SecA ATPase Inhibitors. It counts as functional. Conditions: 30 µM.
For test [2], the target named is T1, Ubiquitin-activating enzyme e1, putative (Leishmania donovani (strain BPK282A1)) (UniProt E9BSI1).
T1 sequence (whole entry): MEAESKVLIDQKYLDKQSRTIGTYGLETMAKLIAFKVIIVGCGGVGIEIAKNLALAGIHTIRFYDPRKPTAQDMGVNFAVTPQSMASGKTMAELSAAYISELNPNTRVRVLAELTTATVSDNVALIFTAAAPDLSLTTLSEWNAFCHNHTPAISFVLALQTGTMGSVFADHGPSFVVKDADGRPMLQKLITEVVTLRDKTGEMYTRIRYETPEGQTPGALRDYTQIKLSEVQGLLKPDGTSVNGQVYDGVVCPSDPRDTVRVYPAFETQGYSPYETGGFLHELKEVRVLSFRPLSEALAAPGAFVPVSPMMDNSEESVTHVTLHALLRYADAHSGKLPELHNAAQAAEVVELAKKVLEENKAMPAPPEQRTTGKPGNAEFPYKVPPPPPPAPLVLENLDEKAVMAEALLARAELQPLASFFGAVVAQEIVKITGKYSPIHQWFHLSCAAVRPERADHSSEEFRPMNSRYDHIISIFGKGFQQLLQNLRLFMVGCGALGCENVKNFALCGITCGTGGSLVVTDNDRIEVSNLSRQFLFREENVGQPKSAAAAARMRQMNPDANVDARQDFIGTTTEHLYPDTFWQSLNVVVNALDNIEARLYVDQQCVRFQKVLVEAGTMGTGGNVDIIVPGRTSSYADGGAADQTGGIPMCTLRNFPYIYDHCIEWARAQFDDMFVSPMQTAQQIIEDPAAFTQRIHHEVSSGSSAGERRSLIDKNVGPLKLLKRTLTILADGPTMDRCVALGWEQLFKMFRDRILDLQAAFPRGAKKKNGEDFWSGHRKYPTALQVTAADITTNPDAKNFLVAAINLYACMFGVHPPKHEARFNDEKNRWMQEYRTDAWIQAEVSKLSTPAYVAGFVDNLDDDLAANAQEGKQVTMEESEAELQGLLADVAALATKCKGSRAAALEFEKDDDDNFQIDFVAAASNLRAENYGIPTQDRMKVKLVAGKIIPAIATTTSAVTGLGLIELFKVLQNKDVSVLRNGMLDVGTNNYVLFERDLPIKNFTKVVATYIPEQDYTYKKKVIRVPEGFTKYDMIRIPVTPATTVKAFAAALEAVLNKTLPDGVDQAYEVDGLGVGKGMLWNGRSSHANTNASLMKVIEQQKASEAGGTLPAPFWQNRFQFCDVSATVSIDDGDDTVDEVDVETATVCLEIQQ
Nature of the test: Leishmania donovani Ubiquitin Activating Enzyme (LdE1). It counts as functional. The settings on record: 30 µM.

Test [3] has as its target AMP-activated protein kinase, AMPK (Homo sapiens) (UniProt P54646+O43741+P54619+Q9UGJ0+Q9Y478+Q13131+Q9UGI9). The experiment in a line: AMP-dependent Kinase enzyme assay. An in vitro enzyme assay that detects ADP turnover that is directly proportional to AMPK activity. This uses naive AMPK that is activated during the assay with MK-8722. It is filed as functional. Conditions: 30 µM.

Test [4] deals with Sialic acid-binding Ig-like lectin 9 (Homo sapiens) (UniProt Q9Y336). The experiment in a line: Hs-Siglec9 ALPHAscreen SOP 20170721. The settings on record: 10 µM. On the technique in general: Alpha assays give light when donor and acceptor beads are brought close together.
The test system of another test is Trypanosoma cruzi. The experiment in a line: Trypanosoma cruzi phosphomannomutase and mannose-1-phosphate guanylyltransferase assay. It is filed as functional. The settings on record: 10 µM.
Test [5] addresses T2, Arginase-2, mitochondrial (Homo sapiens) (UniProt P78540).
T2 sequence (whole entry): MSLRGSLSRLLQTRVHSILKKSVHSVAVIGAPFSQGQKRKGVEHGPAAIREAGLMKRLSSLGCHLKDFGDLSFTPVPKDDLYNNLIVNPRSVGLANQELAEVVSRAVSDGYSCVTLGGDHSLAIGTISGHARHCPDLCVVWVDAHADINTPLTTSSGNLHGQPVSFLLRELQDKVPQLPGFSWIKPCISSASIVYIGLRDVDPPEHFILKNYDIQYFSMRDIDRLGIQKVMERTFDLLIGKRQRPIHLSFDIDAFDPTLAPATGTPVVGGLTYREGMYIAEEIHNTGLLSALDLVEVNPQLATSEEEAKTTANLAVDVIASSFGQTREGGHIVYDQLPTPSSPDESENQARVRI
The experiment in a line: in vitro enzyme assay to detect the production of urea directly proportional to the activity of Arginase II. Note: in the data most compounds retested in dose-response had high values. It counts as functional. Conditions: 33.3 µM.

Test [6] addresses T3, Proteasome subunit beta (Trypanosoma cruzi) (UniProt O96673).
T3 sequence (whole entry): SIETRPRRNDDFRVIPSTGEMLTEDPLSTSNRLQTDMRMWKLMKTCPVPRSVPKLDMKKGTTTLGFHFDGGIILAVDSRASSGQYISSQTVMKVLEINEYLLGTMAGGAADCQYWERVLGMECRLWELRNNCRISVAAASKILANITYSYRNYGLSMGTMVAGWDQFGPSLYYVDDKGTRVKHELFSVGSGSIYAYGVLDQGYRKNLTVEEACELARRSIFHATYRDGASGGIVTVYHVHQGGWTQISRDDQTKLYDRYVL
Nature of the test: Trypanosoma cruzi proteasome chymotrypsin-like activity (TcProtChymo) assay. Note: in the data most compounds retested in dose-response had high values. It counts as functional. The settings on record: 9.37 µM.

The species entered for a further test is Homo sapiens. The experiment in a line: To identify inhibition of the IFN signalling (Jak-Stat) pathway via expression of an eGFP reporter gene under the control of an IFN-stimulated response element (ISRE) containing MxA promoter. It is filed as functional. The settings on record: 30 µM. (Reporter assays use an easily measured gene product as a stand-in for the process of interest.)

Test [7] has as its target T4, Tyrosyl-tRNA synthetase, putative (Trypanosoma cruzi (strain CL Brener)) (UniProt Q4DSP6).
T4 sequence (whole entry): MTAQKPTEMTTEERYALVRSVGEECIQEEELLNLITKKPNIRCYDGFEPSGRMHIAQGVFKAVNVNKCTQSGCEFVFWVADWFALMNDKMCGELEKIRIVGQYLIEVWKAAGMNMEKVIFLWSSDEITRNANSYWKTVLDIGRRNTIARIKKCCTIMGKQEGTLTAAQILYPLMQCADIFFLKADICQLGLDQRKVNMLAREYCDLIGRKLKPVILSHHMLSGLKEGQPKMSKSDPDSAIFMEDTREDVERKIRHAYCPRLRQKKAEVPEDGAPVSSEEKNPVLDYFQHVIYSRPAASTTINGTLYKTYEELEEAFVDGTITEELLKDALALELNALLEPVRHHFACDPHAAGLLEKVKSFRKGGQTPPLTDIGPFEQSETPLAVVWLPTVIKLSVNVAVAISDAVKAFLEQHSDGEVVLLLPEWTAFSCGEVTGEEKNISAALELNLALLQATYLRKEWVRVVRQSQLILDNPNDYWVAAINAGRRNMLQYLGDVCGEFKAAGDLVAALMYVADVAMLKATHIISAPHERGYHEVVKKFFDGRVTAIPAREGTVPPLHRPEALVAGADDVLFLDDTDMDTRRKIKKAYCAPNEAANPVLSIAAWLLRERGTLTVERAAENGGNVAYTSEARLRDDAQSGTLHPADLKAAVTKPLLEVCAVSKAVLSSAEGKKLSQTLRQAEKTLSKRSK
The experiment in a line: Trypanosoma cruzi tyrosyl tRNA synthetase (TcYRS) _High Tyrosine SOP. Note: in the data most compounds retested in dose-response had high values. It is filed as functional. Conditions: 30 µM.

Test [8] has as its target T4, Tyrosyl-tRNA synthetase, putative (Trypanosoma cruzi (strain CL Brener)). The experiment in a line: Trypanosoma cruzi tyrosyl tRNA synthetase (TcYRS) SOP. It counts as functional. The settings on record: 30 µM.
In test [9] the target is Chromo domain-containing protein 1 (Saccharomyces cerevisiae (strain ATCC 204508 / S288c) (Baker's yeast)) (UniProt P32657). Nature of the test: ScCHD-1 Enzyme Inhibition Assay. Note: in the data most compounds retested in dose-response had high values. It counts as functional. The settings on record: 30 µM.

For some of these results: Potency and affinity values are given separately.

Sequence of Chromo domain-containing protein 1 (Saccharomyces cerevisiae (strain ATCC 204508 / S288c) (Baker's yeast)) (P32657 whole entry, the tested form may be a part): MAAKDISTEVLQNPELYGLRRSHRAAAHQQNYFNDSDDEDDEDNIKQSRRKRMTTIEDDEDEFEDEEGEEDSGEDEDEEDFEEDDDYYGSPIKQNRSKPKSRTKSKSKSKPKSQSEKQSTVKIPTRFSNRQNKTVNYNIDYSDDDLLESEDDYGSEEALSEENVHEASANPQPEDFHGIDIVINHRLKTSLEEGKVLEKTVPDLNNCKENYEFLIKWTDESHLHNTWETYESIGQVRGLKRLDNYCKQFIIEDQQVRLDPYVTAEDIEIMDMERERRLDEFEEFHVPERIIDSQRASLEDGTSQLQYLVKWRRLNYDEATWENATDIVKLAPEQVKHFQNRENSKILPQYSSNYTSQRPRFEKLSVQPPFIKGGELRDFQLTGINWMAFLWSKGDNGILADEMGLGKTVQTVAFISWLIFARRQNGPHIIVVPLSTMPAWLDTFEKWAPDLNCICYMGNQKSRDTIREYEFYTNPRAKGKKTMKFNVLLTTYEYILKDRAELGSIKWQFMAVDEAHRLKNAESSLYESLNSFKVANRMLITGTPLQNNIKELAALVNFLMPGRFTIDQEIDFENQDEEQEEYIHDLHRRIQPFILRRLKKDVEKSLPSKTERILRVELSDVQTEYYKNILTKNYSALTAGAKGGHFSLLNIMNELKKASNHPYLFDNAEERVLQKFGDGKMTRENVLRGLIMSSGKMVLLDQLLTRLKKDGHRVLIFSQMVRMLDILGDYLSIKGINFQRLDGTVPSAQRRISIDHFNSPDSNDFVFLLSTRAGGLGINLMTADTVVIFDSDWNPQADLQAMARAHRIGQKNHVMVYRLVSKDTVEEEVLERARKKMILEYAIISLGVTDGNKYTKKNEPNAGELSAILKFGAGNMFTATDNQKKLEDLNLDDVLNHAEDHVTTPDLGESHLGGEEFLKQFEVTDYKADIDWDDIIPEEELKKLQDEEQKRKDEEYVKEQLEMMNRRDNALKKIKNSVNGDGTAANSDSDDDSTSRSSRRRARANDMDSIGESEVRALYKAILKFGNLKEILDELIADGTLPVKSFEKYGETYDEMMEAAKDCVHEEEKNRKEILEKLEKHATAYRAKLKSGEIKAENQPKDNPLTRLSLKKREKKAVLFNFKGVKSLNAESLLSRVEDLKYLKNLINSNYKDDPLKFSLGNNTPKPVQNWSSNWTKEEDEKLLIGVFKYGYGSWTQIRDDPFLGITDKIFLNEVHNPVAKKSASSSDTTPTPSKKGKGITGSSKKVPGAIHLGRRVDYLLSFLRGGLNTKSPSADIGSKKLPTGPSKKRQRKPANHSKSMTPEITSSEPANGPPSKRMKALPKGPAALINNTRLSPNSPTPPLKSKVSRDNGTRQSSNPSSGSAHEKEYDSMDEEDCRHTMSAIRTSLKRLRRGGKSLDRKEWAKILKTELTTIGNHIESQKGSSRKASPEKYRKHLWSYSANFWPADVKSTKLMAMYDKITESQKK
Sequence of Sialic acid-binding Ig-like lectin 9 (Homo sapiens) (Q9Y336 whole entry): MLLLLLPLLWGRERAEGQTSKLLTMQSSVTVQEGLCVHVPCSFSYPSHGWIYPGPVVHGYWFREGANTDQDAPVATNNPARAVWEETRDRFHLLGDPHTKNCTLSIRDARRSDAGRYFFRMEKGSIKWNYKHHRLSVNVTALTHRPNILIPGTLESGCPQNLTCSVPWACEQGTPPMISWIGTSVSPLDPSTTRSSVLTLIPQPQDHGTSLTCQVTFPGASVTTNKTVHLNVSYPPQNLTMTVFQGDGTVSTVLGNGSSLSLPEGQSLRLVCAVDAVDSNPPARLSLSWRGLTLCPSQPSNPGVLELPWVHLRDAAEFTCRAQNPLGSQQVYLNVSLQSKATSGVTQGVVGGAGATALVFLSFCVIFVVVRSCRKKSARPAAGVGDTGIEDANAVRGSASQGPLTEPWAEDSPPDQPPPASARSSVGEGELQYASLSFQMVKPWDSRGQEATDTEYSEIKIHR
Sequence of Protein translocase subunit SecA (Escherichia coli (strain K12)) (P10408 whole entry): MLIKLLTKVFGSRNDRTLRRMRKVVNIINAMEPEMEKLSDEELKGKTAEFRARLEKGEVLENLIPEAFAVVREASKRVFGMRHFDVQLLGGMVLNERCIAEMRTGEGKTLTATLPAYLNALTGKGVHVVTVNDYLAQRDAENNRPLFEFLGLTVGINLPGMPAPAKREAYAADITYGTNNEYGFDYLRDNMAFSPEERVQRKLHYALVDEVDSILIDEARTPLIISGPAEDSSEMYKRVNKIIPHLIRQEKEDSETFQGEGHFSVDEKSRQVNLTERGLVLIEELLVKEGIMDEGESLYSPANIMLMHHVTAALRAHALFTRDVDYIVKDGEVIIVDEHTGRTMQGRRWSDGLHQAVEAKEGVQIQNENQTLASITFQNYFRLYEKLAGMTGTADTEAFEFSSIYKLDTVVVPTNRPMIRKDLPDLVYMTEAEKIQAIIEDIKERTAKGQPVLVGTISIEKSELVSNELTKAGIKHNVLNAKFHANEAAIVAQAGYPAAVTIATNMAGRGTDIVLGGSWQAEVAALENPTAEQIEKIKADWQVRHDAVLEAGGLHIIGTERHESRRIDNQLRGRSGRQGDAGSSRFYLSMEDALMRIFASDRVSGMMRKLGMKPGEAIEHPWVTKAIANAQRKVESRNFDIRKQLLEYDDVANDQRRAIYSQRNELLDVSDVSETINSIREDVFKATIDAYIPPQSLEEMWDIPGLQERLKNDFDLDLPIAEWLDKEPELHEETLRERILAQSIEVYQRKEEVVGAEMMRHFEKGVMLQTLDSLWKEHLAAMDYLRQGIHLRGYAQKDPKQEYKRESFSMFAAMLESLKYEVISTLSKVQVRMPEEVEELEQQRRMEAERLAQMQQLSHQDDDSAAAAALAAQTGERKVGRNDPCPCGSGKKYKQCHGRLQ

Turning to `CSCc1cccc(S(=O)(=O)NCCCO)c1`, the Percent Effect is -4.83% in test [1]; 5.2% in test [2]; 5.07% in test [3]; 1.97% in test [4]; -0.0983% with Trypanosoma cruzi; -20.7% in [5]. Also, the Percent Effect in [6] is 3.33%; in the test listed under Homo sapiens, -20.6%; in [7], 5.38%; in test [8], 11.1%; in test [9], -2.83%.
`O=C(c1ccc(Br)o1)N1CCCC(n2cncn2)C1` (stereo not drawn): the Percent Effect was -5.45% in test [1]; -1.39% in test [2]; 0.96% in [3]; -6.28% in [4]; -3.6% in the test with Trypanosoma cruzi; -2.21% in test [5]. Besides, the Percent Effect was 4.04% in [6]; 7.55% in the test filed under Homo sapiens; 0% in [7]; 2.56% in test [8]; 1.43% in test [9].
As for `CCN(CC)C(=O)CCn1ncc2c(Cl)cccc21`, the Percent Effect in test [1] was -0.381%; in test [2] it was 1.33%; in test [3], 3.83%; in [4], 7.06%; with Trypanosoma cruzi, -5.89%; in test [5], -17.1%. For the same compound, the Percent Effect in test [6] was 16.1%; in the test filed under Homo sapiens, 0.421%; in test [7], 0%; in test [8], 2.56%; in [9], -11.2%.
Consider `CC(C)N(C)Cc1cnc2n1CCN(C(=O)NC1CCCC1)C2`, for which the Percent Effect was -1.5% in test [1]; 0% in test [2]; 9.85% in test [3]; -1.01% in [4]; -7.09% in the test on Trypanosoma cruzi; 3.96% in [5]. Moreover, the Percent Effect in test [6] is 13.7%; in the test filed under Homo sapiens, 7.83%; in test [7] it was 1.06%; in test [8], 1.28%; in test [9], 0.39%.
On to `CCSc1cc(C(=O)NCCC(=O)Nc2ccccn2)ccn1`, for which the Percent Effect in test [1] was -5.48%; in [2], 2.74%; in test [3], -2.02%; in [4], 1.7%; in the test on Trypanosoma cruzi it was 6.27%; in [5], 0.909%. Further, the Percent Effect in [6] was 8.16%; in the test listed under Homo sapiens it was 15.8%; in test [7], 5.38%; in test [8] it was 17.5%; in test [9], -3.9%.
With `CN(C)C(=O)CNC(=O)CCn1ncc2c(Cl)cccc21`, the Percent Effect in [1] is -5.52%; in test [2], 4%; in test [3], 2.92%; in test [4] it was 1.65%; with Trypanosoma cruzi, 3.73%; in [5] it was -7.57%. For the same compound, the Percent Effect was 14.1% in test [6]; 16.1% in the test filed under Homo sapiens; 2.12% in test [7]; 7.69% in [8]; -12.3% in test [9].
In the case of `CCc1nnc2n1CCN(C(=O)c1ccc3[nH]cnc3c1)C2`, the Percent Effect was -7.1% in test [1]; 12.5% in test [2]; -11.5% in test [3]; 41.5% in [4]; 6.9% in the test on Trypanosoma cruzi; 3.97% in test [5]. Also, the Percent Effect in [6] was 10.2%; in the test filed under Homo sapiens, 0.294%; in test [7] it was 3.16%; in test [8] it was 15.4%; in test [9], -13.2%.
For `Cc1cnn(CC2CCCN2C(=O)c2nccc3ccccc23)c1` (stereo not drawn), the Percent Effect in test [1] is -3.25%; in [2] it was 13%; in test [3] it was 4.54%; in [4], 3.78%; with Trypanosoma cruzi it was -0.49%; in test [5], -1.05%. In addition, the Percent Effect in test [6] was 6.39%; in the test filed under Homo sapiens it was 10.7%; in test [7] it was 0%; in test [8], 11.8%; in test [9], -15.9%.

Source of the values: ChEMBL document CHEMBL3988442, “University of Dundee, Small-Polar-MMV Screening Library” (2021).
